# Results filed as inconclusive are left out. Calls of active or inactive are those of the source. The calls were made as follows: active = hit-call score of the fitted dose curve at least 0.9, where 1 is the maximum; inconclusive = response in the unintended direction; inactive = score below 0.9.
# Key:
# [1] = Tanguay_ZF_120hpf_YSE_legacy: (Legacy) Oregon State University Tanguay Lab 120 Hour Post-fertilization zebrafish Assay for Yolk Sac Edema (AID 2283634);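 as to AC50: actives raise the incidence of yolk sac edema above the DMSO baseline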
# Procedure, shortened: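 Dechorionated Tropical 5D wild-type zebrafish embryos were exposed statically, one per well, from 6 to 120 hpf at 28C in 0.64% DMSO. Yolk sac edema was scored present/absent by brightfield at 120 hpf, and dead embryos were excluded.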
# [2] = Tanguay_ZF_120hpf_AXIS_legacy: (Legacy) Oregon State University Tanguay Lab 120 Hour Post-fertilization zebrafish Assay for Body Axis Malformation (AID 2283635);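 as to AC50: potency for an increased fraction of larvae scored with body axis malformation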
# Procedure, shortened: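 Dechorionated wild-type Tropical 5D zebrafish embryos, one per well, statically exposed from 6 hpf to 120 hpf at 28C in 0.64% DMSO final. Body axis malformation scored present/absent by brightfield microscopy at 120 hpf; dead embryos excluded.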
# [3] = Tanguay_ZF_120hpf_EYE_legacy: (Legacy) Oregon State University Tanguay Lab 120 Hour Post-fertilization zebrafish Assay for Eye Malformation (AID 2283636);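 also: binary presence or absence of eye malformation scored by brightfield in 120 hpf larvae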
# Procedure, shortened: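 Static waterborne exposure of dechorionated zebrafish embryos (strain Tropical 5D), 6 to 120 hpf, sealed plates at 28C, 0.64% DMSO vehicle. Eye malformation is scored as a binary endpoint, with gain of signal analysed relative to DMSO.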
# [4] = Tanguay_ZF_120hpf_SNOU_legacy: (Legacy) Oregon State University Tanguay Lab 120 Hour Post-fertilization zebrafish Assay for Snout Malformation (AID 2283637)
# Procedure, shortened: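 Dechorionated zebrafish, individually housed from 6 hpf in covered, sealed wells at 28C with 0.64% DMSO vehicle, were examined at 120 hpf for snout malformation. Responses were binary and analysed positive-direction relative to DMSO.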
# [5] = Tanguay_ZF_120hpf_JAW_legacy: (Legacy) Oregon State University Tanguay Lab 120 Hour Post-fertilization zebrafish Assay for Jaw Malformation (AID 2283638);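 as to AC50: active means more embryos with jaw malformation than DMSO controls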
# Procedure, shortened: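 Dechorionated Tropical 5D wild-type zebrafish embryos, one per well, exposed statically from 6 hpf to 120 hpf at 28C in 0.64% DMSO. Jaw malformation was scored by brightfield microscopy as present or absent. It was not scored in dead embryos.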
# [6] = Tanguay_ZF_120hpf_PE_legacy: (Legacy) Oregon State University Tanguay Lab 120 Hour Post-fertilization zebrafish Assay for Pericardial Edema (AID 2283640);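 as to AC50: potency for increased incidence of pericardial edema versus DMSO baseline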
# Procedure, shortened: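 Tropical 5D wild-type zebrafish embryos were statically exposed until 120 hpf at 28C, with 0.64% DMSO final. Pericardial edema was scored by brightfield as present or absent; endpoints were not scored in dead embryos.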
# [7] = Tanguay_ZF_120hpf_SOMI_legacy: (Legacy) Oregon State University Tanguay Lab 120 Hour Post-fertilization zebrafish Assay for Somite Malformation (AID 2283647)
# Procedure, shortened: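 Dechorionated Tropical 5D wild-type zebrafish embryos, one per well from 6 hpf, statically exposed at 28C to 120 hpf in 0.64% DMSO; somite malformation scored present/absent by brightfield; trimethyltin 5 uM positive control; dead embryos not scored.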
# [8] = Tanguay_ZF_120hpf_PFIN_legacy: (Legacy) Oregon State University Tanguay Lab 120 Hour Post-fertilization zebrafish Assay for Pectoral Fin Malformation (AID 2283648);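 also: each larva judged yes or no for fin defect by brightfield with dead larvae skipped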
# Procedure, shortened: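 Scoring of pectoral fin malformation was binary, made at 120 hpf on larvae exposed statically from 6 hpf after enzymatic chorion removal. Activity was fitted upward relative to DMSO controls at 0.64% (vol/vol).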
# [9] = Tanguay_ZF_120hpf_OTIC_legacy: (Legacy) Oregon State University Tanguay Lab 120 Hour Post-fertilization zebrafish Assay for Otic Vesicle Malformation (AID 2283639)
# Procedure, shortened: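 Statically exposed wild-type 5D zebrafish embryos, kept sealed and dark at 28C through 120 hours post fertilization, were examined by brightfield microscopy for otic vesicle defects. Responses were recorded as present or absent and analysed relative to DMSO.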
# [10] = Tanguay_ZF_120hpf_BRAI_legacy: (Legacy) Oregon State University Tanguay Lab 120 Hour Post-fertilization zebrafish Assay for Brain Malformation (AID 2283641)
# Procedure, shortened: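 Tropical 5D wild-type zebrafish embryos exposed statically until 120 hpf at 28C, 0.64% DMSO final, sealed and dark. Brain malformation scored present/absent by brightfield at 120 hpf; dead embryos excluded. Trimethyltin chloride 5uM positive control.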
compound,measurement,setting,value
Nc1cc(Cl)cc(C(=O)O)c1Cl,outcome,[1],inactive
same,outcome,[2],inactive
same,outcome,[3],inactive
same,outcome,[4],inactive
same,outcome,[5],inactive
same,outcome,[6],inactive
same,outcome,[7],inactive
same,outcome,[8],inactive
CC(C)COC(=O)c1ccccc1C(=O)OCC(C)C,outcome,[1],inactive
same,outcome,[2],inactive
same,AC50,[3],30.5 µM (active)
same,AC50,[4],44.1 µM (active)
same,AC50,[5],29.7 µM (active)
same,outcome,[9],inactive
same,outcome,[6],inactive
same,outcome,[10],inactive
same,AC50,[7],50.6 µM (active)
same,AC50,[8],45.5 µM (active)
CCC12COCN1COC2,outcome,[1],inactive
same,outcome,[2],inactive
same,outcome,[3],inactive
same,outcome,[4],inactive
same,outcome,[5],inactive
same,outcome,[9],inactive
same,outcome,[7],inactive
same,outcome,[8],inactive
Clc1ccc(C(c2ccc(Cl)cc2)C(Cl)Cl)cc1,outcome,[1],inactive
same,outcome,[2],inactive
same,outcome,[3],inactive
same,outcome,[4],inactive
same,outcome,[5],inactive
same,outcome,[9],inactive
same,outcome,[6],inactive
c1ccc(C2CO2)cc1 (stereo not drawn),outcome,[1],inactive
same,outcome,[2],inactive
same,outcome,[3],inactive
same,outcome,[4],inactive
same,outcome,[5],inactive
same,outcome,[9],inactive
same,outcome,[6],inactive
same,outcome,[10],inactive
same,outcome,[7],inactive
same,outcome,[8],inactive
c1ccc(N=Nc2ccccc2)cc1,outcome,[1],inactive
same,outcome,[2],inactive
same,outcome,[3],inactive
same,outcome,[4],inactive
same,outcome,[5],inactive
same,outcome,[9],inactive
same,outcome,[6],inactive
same,outcome,[10],inactive
same,outcome,[8],inactive
CS(=O)(=O)NC(=O)c1cc(Oc2ccc(C(F)(F)F)cc2Cl)ccc1[N+](=O)[O-],outcome,[1],inactive
same,outcome,[2],inactive
same,outcome,[3],inactive
same,outcome,[4],inactive
same,outcome,[5],inactive
same,outcome,[6],inactive
same,outcome,[10],inactive
same,outcome,[7],inactive
same,outcome,[8],inactive
CCCSC(=O)N(CCC)CCC,outcome,[1],inactive
same,outcome,[2],inactive
same,outcome,[3],inactive
same,outcome,[4],inactive
same,outcome,[5],inactive
same,outcome,[9],inactive
same,outcome,[6],inactive
same,outcome,[10],inactive
same,outcome,[7],inactive
same,outcome,[8],inactive
OCCOCCO,outcome,[1],inactive
same,outcome,[2],inactive
same,outcome,[3],inactive
same,outcome,[4],inactive
same,outcome,[5],inactive
same,outcome,[9],inactive
same,outcome,[6],inactive
same,outcome,[7],inactive
same,outcome,[8],inactive
C=CCc1ccc2c(c1)OCO2,outcome,[1],inactive
same,outcome,[2],inactive
same,outcome,[3],inactive
same,outcome,[4],inactive
same,outcome,[5],inactive
same,outcome,[6],inactive
same,outcome,[10],inactive
same,outcome,[7],inactive
same,outcome,[8],inactive
CN(C)c1ccc(C(=O)c2ccc(N(C)C)cc2)cc1,AC50,[1],25.4 µM (active)
same,AC50,[2],25.2 µM (active)
same,AC50,[3],8.23 µM (active)
same,AC50,[4],27.7 µM (active)
same,AC50,[5],23.4 µM (active)
same,AC50,[9],12.9 µM (active)
same,AC50,[6],22.7 µM (active)
same,AC50,[10],48.7 µM (active)
same,AC50,[7],28.4 µM (active)
same,AC50,[8],17.2 µM (active)
Nc1ccc([N+](=O)[O-])cc1,outcome,[1],inactive
same,outcome,[2],inactive
same,outcome,[3],inactive
same,outcome,[4],inactive
same,outcome,[5],inactive
same,outcome,[9],inactive
same,outcome,[6],inactive
same,outcome,[10],inactive
same,outcome,[7],inactive
same,outcome,[8],inactive
O=P(OCCCl)(OCCCl)OCCCl,outcome,[1],inactive
same,outcome,[2],inactive
same,outcome,[3],inactive
same,outcome,[4],inactive
same,outcome,[5],inactive
same,outcome,[9],inactive
same,outcome,[10],inactive
same,outcome,[7],inactive
same,outcome,[8],inactive
Oc1ccc2ccc3cccc4ccc1c2c34,AC50,[1],13.7 µM (active)
same,AC50,[2],13.1 µM (active)
same,AC50,[3],44.9 µM (active)
same,AC50,[4],44.2 µM (active)
same,AC50,[5],46.8 µM (active)
same,AC50,[9],11.2 µM (active)
same,AC50,[6],50.4 µM (active)
same,AC50,[10],46.1 µM (active)
same,AC50,[7],18.4 µM (active)
same,AC50,[8],12.2 µM (active)
CCCCC(CC)COC(=O)c1ccc(C(=O)OCC(CC)CCCC)c(C(=O)OCC(CC)CCCC)c1 (stereo not drawn),outcome,[1],inactive
same,outcome,[2],inactive
same,outcome,[3],inactive
same,outcome,[4],inactive
same,outcome,[5],inactive
same,outcome,[9],inactive
same,outcome,[6],inactive
same,outcome,[10],inactive
same,outcome,[7],inactive
same,outcome,[8],inactive
CO[C@@H]1[C@H](OC(=O)NC(=O)CCl)CC[C@]2(CO2)[C@H]1[C@@]1(C)O[C@@H]1CC=C(C)C,AC50,[1],0.0035 µM (active)
same,outcome,[2],inactive
same,outcome,[3],inactive
same,AC50,[4],0.239 µM (active)
same,AC50,[5],0.0405 µM (active)
same,outcome,[9],inactive
same,AC50,[6],0.0102 µM (active)
same,outcome,[10],inactive
same,outcome,[7],inactive
same,outcome,[8],inactive
COc1cc(C=O)cc2c1[C@H](COC(N)=O)[C@]1(OC(C)=O)ON2C[C@H]2[C@@H]1N2C(C)=O,outcome,[1],inactive
same,AC50,[2],51.3 µM (active)
same,outcome,[3],inactive
same,AC50,[4],21.6 µM (active)
same,outcome,[5],inactive
same,outcome,[9],inactive
same,outcome,[6],inactive
same,outcome,[10],inactive
same,outcome,[7],inactive
same,outcome,[8],inactive
CCC(C)c1ccc(O)cc1 (stereo not drawn),outcome,[1],inactive
same,outcome,[2],inactive
same,outcome,[3],inactive
same,outcome,[4],inactive
same,outcome,[5],inactive
same,outcome,[9],inactive
same,outcome,[6],inactive
same,outcome,[10],inactive
same,outcome,[7],inactive
same,outcome,[8],inactive
CCCCCOC(=O)c1ccccc1C(=O)OCCCCC,outcome,[1],inactive
same,outcome,[2],inactive
same,outcome,[3],inactive
same,outcome,[4],inactive
same,outcome,[5],inactive
same,outcome,[9],inactive
same,outcome,[6],inactive
same,outcome,[10],inactive
same,outcome,[7],inactive
same,outcome,[8],inactive
